Test results: the supplement of paper PMC12282887
± gives the standard deviation of the averaged measurements.

Assays:
Experiment in all cases: promoter activity interaction Z-score (Lux/OD deviation from empty-vector control); higher = stronger promoter induction by the compound
[1] = tested on: E. coli BW25113 acrABp lux reporter
Summary of the method: (§1)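 E. coli BW25113, as wild type or one of three single-gene deletion strains, carried low-copy luxCDABE promoter reporters and grew in 40 µl LB Lennox in 384-well plates at 37°C, with OD600 and luminescence read every 30 min for 12 h. Each compound was run at four 1:2 dilutions in biological duplicates, integration spanned 0–8 h for wild type and 1–9 h for deletion strains, and wells under 10% of the median growth value were dropped. The score is the Z-transformed residual of growth-normalised luminescence fitted against a control.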

[2] = tested on: E. coli BW25113 marRABp lux reporter
Summary of the method: as §1

[3] = tested on: E. coli BW25113 micFp lux reporter
Summary of the method: as §1

[4] = tested on: E. coli BW25113 ompFp lux reporter
Summary of the method: as §1

[5] = tested on: E. coli BW25113 robp lux reporter
Summary of the method: as §1

[6] = tested on: E. coli BW25113 soxSp lux reporter
Summary of the method: as §1

[7] = tested on: E. coli BW25113 tolCp lux reporter
Summary of the method: as §1

[8] = 0.26 µg/ml, genetic background: wild type
[9] = 0.26 µg/ml, genetic background: ΔmarA
[10] = 0.26 µg/ml, genetic background: Δrob
[11] = 0.26 µg/ml, genetic background: ΔsoxS
[12] = 0.52 µg/ml, genetic background: wild type
[13] = 0.52 µg/ml, genetic background: ΔmarA
[14] = 0.52 µg/ml, genetic background: Δrob
[15] = 0.52 µg/ml, genetic background: ΔsoxS
[16] = 1 µg/ml, genetic background: wild type
[17] = 1 µg/ml, genetic background: ΔmarA
[18] = 1 µg/ml, genetic background: Δrob
[19] = 1 µg/ml, genetic background: ΔsoxS
[20] = 2.1 µg/ml, genetic background: wild type
[21] = 2.1 µg/ml, genetic background: ΔmarA
[22] = 2.1 µg/ml, genetic background: Δrob
[23] = 2.1 µg/ml, genetic background: ΔsoxS

In the case of `CCC[C@@H]1C[C@@H](C(=O)N[C@@H]([C@H]2O[C@H](SC)[C@H](O)[C@@H](O)[C@H]2O)[C@H](C)Cl)N(C)C1` [Clindamycin], the “promoter activity interaction Z-score” value [1, 8] is reported as 0.462 ± 0.13, the “promoter activity interaction Z-score” value [1, 9] is reported as 0.688 ± 0.64 and the “promoter activity interaction Z-score” value [1, 10] is reported as 0.443 ± 0.12. The “promoter activity interaction Z-score” value [1, 11] was 0.20427 ± 5.4e-05, the “promoter activity interaction Z-score” value [1, 12] was 0.0439 ± 0.28 and the “promoter activity interaction Z-score” value [1, 13] was 0.0236 ± 0.74. For the same compound, the “promoter activity interaction Z-score” value [1, 14] was 0.389 ± 0.16, the “promoter activity interaction Z-score” value [1, 15] was 0.296 ± 0.26 and the “promoter activity interaction Z-score” value [1, 16] was 0.0522 ± 0.49. For the same compound, the “promoter activity interaction Z-score” value [1, 17] was -0.845 ± 0.54, the “promoter activity interaction Z-score” value [1, 18] was 0.554 ± 0.027 and the “promoter activity interaction Z-score” value [1, 19] was 0.424 ± 0.19. The “promoter activity interaction Z-score” value [1, 20] was 0.541 ± 0.29, the “promoter activity interaction Z-score” value [1, 21] was -1.07 ± 0.54 and the “promoter activity interaction Z-score” value [1, 22] was 0.386 ± 0.14. For the same compound, the “promoter activity interaction Z-score” value [1, 23] was 0.958 ± 1.2, the “promoter activity interaction Z-score” value [2, 8] was 0.333 ± 0.029 and the “promoter activity interaction Z-score” value [2, 9] was 0.0595 ± 0.25. The “promoter activity interaction Z-score” value [2, 10] was 0.168 ± 0.043, the “promoter activity interaction Z-score” value [2, 11] was 0.145 ± 0.068 and the “promoter activity interaction Z-score” value [2, 12] was -0.369 ± 0.4. For the same compound, the “promoter activity interaction Z-score” value [2, 13] was 0.0444 ± 0.093, the “promoter activity interaction Z-score” value [2, 14] was 0.0402 ± 0.096 and the “promoter activity interaction Z-score” value [2, 15] was 0.279 ± 0.051. For the same compound, the “promoter activity interaction Z-score” value [2, 16] was 0.363 ± 0.56, the “promoter activity interaction Z-score” value [2, 17] was -0.225 ± 0.051 and the “promoter activity interaction Z-score” value [2, 18] was 0.279 ± 0.32. The “promoter activity interaction Z-score” value [2, 19] was 0.414 ± 0.023, the “promoter activity interaction Z-score” value [2, 20] was 0.13 ± 0.11 and the “promoter activity interaction Z-score” value [2, 21] was -0.108 ± 0.33. The “promoter activity interaction Z-score” value [2, 22] was 0.449 ± 0.032, the “promoter activity interaction Z-score” value [2, 23] was 0.869 ± 0.17 and the “promoter activity interaction Z-score” value [3, 8] was 0.509 ± 0.54. The “promoter activity interaction Z-score” value [3, 9] was 0.0727 ± 0.038, the “promoter activity interaction Z-score” value [3, 10] was -0.112 ± 0.21 and the “promoter activity interaction Z-score” value [3, 11] was -0.295 ± 0.22. For the same compound, the “promoter activity interaction Z-score” value [3, 12] was -0.308 ± 0.46, the “promoter activity interaction Z-score” value [3, 13] was -0.109 ± 0.1 and the “promoter activity interaction Z-score” value [3, 14] was 0.00775 ± 0.06. The “promoter activity interaction Z-score” value [3, 15] was -0.12048 ± 8.2e-05, the “promoter activity interaction Z-score” value [3, 16] was -0.107 ± 0.47 and the “promoter activity interaction Z-score” value [3, 17] was -0.106 ± 0.01. The “promoter activity interaction Z-score” value [3, 18] was -0.0738 ± 0.2, the “promoter activity interaction Z-score” value [3, 19] was 0.189 ± 0.27 and the “promoter activity interaction Z-score” value [3, 20] was 0.291 ± 0.71. For the same compound, the “promoter activity interaction Z-score” value [3, 21] was -0.2694 ± 0.0025, the “promoter activity interaction Z-score” value [3, 22] was 0.0565 ± 0.17 and the “promoter activity interaction Z-score” value [3, 23] was 0.457 ± 0.16. The “promoter activity interaction Z-score” value [4, 8] was 0.86 ± 0.48, the “promoter activity interaction Z-score” value [4, 9] was 0.602 ± 0.034 and the “promoter activity interaction Z-score” value [4, 10] was 0.184 ± 0.088. The “promoter activity interaction Z-score” value [4, 11] was -0.129 ± 0.28, the “promoter activity interaction Z-score” value [4, 12] was 0.0844 ± 0.74 and the “promoter activity interaction Z-score” value [4, 13] was 0.364 ± 0.24. The “promoter activity interaction Z-score” value [4, 14] was 0.973 ± 0.091, the “promoter activity interaction Z-score” value [4, 15] was 0.0417 ± 0.17 and the “promoter activity interaction Z-score” value [4, 16] was 0.629 ± 1. For the same compound, the “promoter activity interaction Z-score” value [4, 17] was 0.255 ± 0.36, the “promoter activity interaction Z-score” value [4, 18] was 0.164 ± 0.52 and the “promoter activity interaction Z-score” value [4, 19] was 0.389 ± 0.074. For the same compound, the “promoter activity interaction Z-score” value [4, 20] was 1.41 ± 0.49, the “promoter activity interaction Z-score” value [4, 21] was 0.484 ± 0.28 and the “promoter activity interaction Z-score” value [4, 22] was 0.877 ± 0.67. The “promoter activity interaction Z-score” value [4, 23] was 1.71 ± 1.1, the “promoter activity interaction Z-score” value [5, 8] was 0.81 ± 0.04 and the “promoter activity interaction Z-score” value [5, 9] was 0.716 ± 0.3. For the same compound, the “promoter activity interaction Z-score” value [5, 10] was 0.204 ± 0.64, the “promoter activity interaction Z-score” value [5, 11] was 0.581 ± 0.019 and the “promoter activity interaction Z-score” value [5, 12] was 0.0509 ± 0.11. The “promoter activity interaction Z-score” value [5, 13] was 0.27 ± 0.26, the “promoter activity interaction Z-score” value [5, 14] was -0.0366 ± 0.51 and the “promoter activity interaction Z-score” value [5, 15] was 0.513 ± 0.74. The “promoter activity interaction Z-score” value [5, 16] was 0.553 ± 1.1, the “promoter activity interaction Z-score” value [5, 17] was 0.0526 ± 0.64 and the “promoter activity interaction Z-score” value [5, 18] was 0.0577 ± 0.99. For the same compound, the “promoter activity interaction Z-score” value [5, 19] was 0.531 ± 0.43, the “promoter activity interaction Z-score” value [5, 20] was -0.23 ± 0.084 and the “promoter activity interaction Z-score” value [5, 21] was -0.785 ± 0.17. For the same compound, the “promoter activity interaction Z-score” value [5, 22] was -0.582 ± 0.73, the “promoter activity interaction Z-score” value [5, 23] was -0.589 ± 0.59 and the “promoter activity interaction Z-score” value [6, 8] was 0.148 ± 0.1. The “promoter activity interaction Z-score” value [6, 9] was 0.331 ± 0.014, the “promoter activity interaction Z-score” value [6, 10] was 0.202 ± 0.053 and the “promoter activity interaction Z-score” value [6, 11] was 0.316 ± 0.0083. The “promoter activity interaction Z-score” value [6, 12] was -0.237 ± 0.079, the “promoter activity interaction Z-score” value [6, 13] was 0.237 ± 0.021 and the “promoter activity interaction Z-score” value [6, 14] was 0.217 ± 0.043. The “promoter activity interaction Z-score” value [6, 15] was 0.23 ± 0.076, the “promoter activity interaction Z-score” value [6, 16] was 0.0391 ± 0.054 and the “promoter activity interaction Z-score” value [6, 17] was 0.244 ± 0.1. For the same compound, the “promoter activity interaction Z-score” value [6, 18] was 0.0504 ± 0.034, the “promoter activity interaction Z-score” value [6, 19] was 0.138 ± 0.2 and the “promoter activity interaction Z-score” value [6, 20] was -0.0707 ± 0.029. For the same compound, the “promoter activity interaction Z-score” value [6, 21] was 0.0916 ± 0.17, the “promoter activity interaction Z-score” value [6, 22] was 0.0849 ± 0.32 and the “promoter activity interaction Z-score” value [6, 23] was 0.0804 ± 0.017. For the same compound, the “promoter activity interaction Z-score” value [7, 8] was -0.169 ± 0.35, the “promoter activity interaction Z-score” value [7, 9] was 0.807 ± 0.31 and the “promoter activity interaction Z-score” value [7, 10] was 0.395 ± 0.66. For the same compound, the “promoter activity interaction Z-score” value [7, 11] was -0.505 ± 0.044, the “promoter activity interaction Z-score” value [7, 12] was 0.223 ± 1 and the “promoter activity interaction Z-score” value [7, 13] was 0.212 ± 1.3. For the same compound, the “promoter activity interaction Z-score” value [7, 14] was 0.229 ± 0.18, the “promoter activity interaction Z-score” value [7, 15] was 0.282 ± 0.71 and the “promoter activity interaction Z-score” value [7, 16] was -0.594 ± 0.74. For the same compound, the “promoter activity interaction Z-score” value [7, 17] was 0.0618 ± 0.085, the “promoter activity interaction Z-score” value [7, 18] was -0.255 ± 0.54 and the “promoter activity interaction Z-score” value [7, 19] was 0.674 ± 0.27. The “promoter activity interaction Z-score” value [7, 20] was -0.385 ± 0.39, the “promoter activity interaction Z-score” value [7, 21] was -0.307 ± 0.67 and the “promoter activity interaction Z-score” value [7, 22] was 0.0932 ± 0.95. The “promoter activity interaction Z-score” value [7, 23] was 0.0435 ± 0.33.
